Laboratory results as given in PMC7862700, “An all-to-all approach to the identification of sequence-specific readers for epigenetic DNA modifications on cytosine”.

Columns and labels:
Assay in all cases: DAPPL (digital affinity profiling via proximity ligation, sequencing); 10 mM Tris-HCl pH 7.5, 50 mM NaCl, 1 mM DTT, 4% glycerol, room temperature, 30 min; GST-TFs on glutathione beads, 16-mer random dsDNA library, 0.1% formaldehyde crosslink after washing; high values mean tight binding
Settings in all cases: protein: recombinant; tags: N-terminal GST; dsDNA, one strand shown
FLI1 = target: T1, FLI1 (Homo sapiens, UniProt Q01543 1-452)
T1 sequence: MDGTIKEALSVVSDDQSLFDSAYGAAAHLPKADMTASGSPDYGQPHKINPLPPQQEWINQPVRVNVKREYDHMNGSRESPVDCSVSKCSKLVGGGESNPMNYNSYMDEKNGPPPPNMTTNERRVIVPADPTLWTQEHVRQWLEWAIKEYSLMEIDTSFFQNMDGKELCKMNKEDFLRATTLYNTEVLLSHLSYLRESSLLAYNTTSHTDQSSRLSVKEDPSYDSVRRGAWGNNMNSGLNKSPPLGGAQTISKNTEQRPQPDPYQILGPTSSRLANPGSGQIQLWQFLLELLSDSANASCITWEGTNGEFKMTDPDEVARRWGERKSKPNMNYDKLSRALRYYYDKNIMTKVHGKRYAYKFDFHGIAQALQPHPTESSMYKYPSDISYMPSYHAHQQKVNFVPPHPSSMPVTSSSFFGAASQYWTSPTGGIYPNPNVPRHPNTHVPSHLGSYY
How it was run: (§1)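 Yeast served to express human transcription factors as GST fusions, which were then captured on glutathione beads and labelled with DNA barcodes. Pooled with a tag-only sample, they were incubated with 200 nmole of a 16-mer random double-stranded DNA library for 30 min at room temperature in Tris/NaCl/DTT/glycerol buffer, washed, crosslinked with 0.1% formaldehyde, ligated by proximity, amplified by PCR and sequenced. Dividing each hexamer's read frequency for a factor by its frequency for the tag-only sample gives the binding signal.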

ELF1 = ELF1 (Homo sapiens, UniProt P32519 1-619)
How it was run: as §1

EHF = target: T2, EHF (Homo sapiens, UniProt Q9NZC4 1-300)
T2 sequence: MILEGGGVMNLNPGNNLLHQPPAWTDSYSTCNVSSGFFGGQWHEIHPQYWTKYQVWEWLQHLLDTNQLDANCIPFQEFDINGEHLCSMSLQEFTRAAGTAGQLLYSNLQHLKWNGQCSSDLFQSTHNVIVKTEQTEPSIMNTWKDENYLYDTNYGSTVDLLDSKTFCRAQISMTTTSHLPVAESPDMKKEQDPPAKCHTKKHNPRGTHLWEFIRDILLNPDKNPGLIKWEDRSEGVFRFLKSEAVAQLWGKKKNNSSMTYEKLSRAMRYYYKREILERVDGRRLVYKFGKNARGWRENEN
How it was run: as §1

SPIB = SPIB (Homo sapiens, UniProt Q01892 1-262)
How it was run: as §1

SPIC = target: T3, SPIC (Homo sapiens, UniProt Q8N5J4 1-248)
T3 sequence: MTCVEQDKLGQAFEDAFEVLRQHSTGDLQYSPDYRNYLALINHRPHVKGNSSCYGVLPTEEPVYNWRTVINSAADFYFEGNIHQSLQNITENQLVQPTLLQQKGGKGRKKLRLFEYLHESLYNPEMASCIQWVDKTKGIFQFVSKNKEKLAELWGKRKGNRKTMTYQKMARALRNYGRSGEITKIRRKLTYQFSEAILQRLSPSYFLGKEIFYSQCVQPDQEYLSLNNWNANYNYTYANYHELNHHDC
How it was run: as §1

ELF4 = ELF4 (Homo sapiens, UniProt Q99607 1-663)
How it was run: as §1

ELK4 = target: T4, ELK4 (Homo sapiens, UniProt P28324-2 1-405)
T4 sequence: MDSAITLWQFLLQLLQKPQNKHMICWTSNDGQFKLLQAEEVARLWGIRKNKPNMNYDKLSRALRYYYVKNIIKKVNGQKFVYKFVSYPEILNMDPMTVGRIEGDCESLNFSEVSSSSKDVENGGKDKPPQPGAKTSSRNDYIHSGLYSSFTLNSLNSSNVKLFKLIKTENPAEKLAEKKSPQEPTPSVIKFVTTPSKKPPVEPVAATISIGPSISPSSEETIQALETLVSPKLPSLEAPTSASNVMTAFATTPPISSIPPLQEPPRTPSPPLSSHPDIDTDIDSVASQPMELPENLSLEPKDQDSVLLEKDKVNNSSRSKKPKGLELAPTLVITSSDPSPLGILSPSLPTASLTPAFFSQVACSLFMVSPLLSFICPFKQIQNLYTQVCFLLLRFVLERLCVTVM
How it was run: as §1

ETV2 = target: T5, ETV2 (Homo sapiens, UniProt O00321 1-342)
T5 sequence: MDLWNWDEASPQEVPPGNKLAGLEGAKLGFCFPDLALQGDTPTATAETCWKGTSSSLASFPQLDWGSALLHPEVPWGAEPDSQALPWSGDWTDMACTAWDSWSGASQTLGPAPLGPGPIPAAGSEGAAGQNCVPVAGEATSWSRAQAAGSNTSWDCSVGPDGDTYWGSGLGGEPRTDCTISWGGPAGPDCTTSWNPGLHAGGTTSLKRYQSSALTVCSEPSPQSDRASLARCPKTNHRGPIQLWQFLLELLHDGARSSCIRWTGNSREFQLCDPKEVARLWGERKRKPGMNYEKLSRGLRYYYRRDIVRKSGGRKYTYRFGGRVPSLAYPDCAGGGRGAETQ
How it was run: as §1

ERF = target: T6, ERF (Homo sapiens, UniProt P50548 1-548)
T6 sequence: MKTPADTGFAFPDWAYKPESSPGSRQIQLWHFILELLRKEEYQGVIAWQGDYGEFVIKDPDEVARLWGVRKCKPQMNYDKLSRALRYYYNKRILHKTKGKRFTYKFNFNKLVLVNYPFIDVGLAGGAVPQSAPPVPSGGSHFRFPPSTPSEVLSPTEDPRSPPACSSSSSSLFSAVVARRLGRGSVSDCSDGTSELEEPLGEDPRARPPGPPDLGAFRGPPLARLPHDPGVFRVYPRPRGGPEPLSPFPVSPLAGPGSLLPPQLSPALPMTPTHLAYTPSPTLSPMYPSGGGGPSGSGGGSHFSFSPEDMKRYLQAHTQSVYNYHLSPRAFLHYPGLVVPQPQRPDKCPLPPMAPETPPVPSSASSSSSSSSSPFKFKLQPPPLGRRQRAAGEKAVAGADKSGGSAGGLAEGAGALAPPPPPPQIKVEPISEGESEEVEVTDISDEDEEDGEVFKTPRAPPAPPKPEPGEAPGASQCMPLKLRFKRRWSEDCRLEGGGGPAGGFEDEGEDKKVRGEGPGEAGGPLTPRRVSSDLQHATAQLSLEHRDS
How it was run: as §1

ETV7 = target: T7, ETV7 (Homo sapiens, UniProt Q9Y603 1-341)
T7 sequence: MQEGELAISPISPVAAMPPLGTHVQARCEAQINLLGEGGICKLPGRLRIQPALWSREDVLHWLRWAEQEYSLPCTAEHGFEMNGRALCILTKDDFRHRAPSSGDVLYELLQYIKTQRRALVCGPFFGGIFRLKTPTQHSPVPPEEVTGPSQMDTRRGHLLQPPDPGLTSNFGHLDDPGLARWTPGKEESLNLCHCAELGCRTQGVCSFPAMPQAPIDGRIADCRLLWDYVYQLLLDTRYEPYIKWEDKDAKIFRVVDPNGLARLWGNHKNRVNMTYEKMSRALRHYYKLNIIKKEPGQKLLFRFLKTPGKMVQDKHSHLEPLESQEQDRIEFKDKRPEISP
How it was run: as §1

ETV6 = ETV6 (Homo sapiens, UniProt P41212 1-452)
How it was run: as §1

ELK1 = target: T8, ELK1 (Homo sapiens, UniProt P19419 1-428)
T8 sequence: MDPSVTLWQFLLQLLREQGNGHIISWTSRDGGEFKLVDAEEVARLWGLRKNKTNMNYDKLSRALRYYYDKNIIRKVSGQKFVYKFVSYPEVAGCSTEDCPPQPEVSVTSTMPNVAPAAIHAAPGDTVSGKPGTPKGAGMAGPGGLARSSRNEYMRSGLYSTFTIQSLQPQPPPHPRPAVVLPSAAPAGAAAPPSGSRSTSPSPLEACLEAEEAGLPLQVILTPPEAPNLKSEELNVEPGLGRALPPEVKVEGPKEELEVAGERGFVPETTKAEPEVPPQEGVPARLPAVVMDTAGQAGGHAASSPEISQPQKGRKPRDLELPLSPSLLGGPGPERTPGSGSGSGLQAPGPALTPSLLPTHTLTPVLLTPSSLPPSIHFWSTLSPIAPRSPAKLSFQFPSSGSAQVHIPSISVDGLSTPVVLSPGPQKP
How it was run: as §1

ELF3 = target: T9, ELF3 (Homo sapiens, UniProt P78545 1-371)
T9 sequence: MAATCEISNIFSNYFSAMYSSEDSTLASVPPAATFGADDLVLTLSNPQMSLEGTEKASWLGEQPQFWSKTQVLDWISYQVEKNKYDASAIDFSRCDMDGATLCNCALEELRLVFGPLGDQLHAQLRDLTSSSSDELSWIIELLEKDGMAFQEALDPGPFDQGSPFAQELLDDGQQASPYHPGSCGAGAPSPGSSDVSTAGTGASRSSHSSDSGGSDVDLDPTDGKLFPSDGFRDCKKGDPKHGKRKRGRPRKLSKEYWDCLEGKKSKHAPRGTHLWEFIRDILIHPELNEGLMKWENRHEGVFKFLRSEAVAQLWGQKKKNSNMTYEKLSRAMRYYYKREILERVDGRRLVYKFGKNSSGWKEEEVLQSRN
How it was run: as §1

ETV3L = target: T10, ETV3L (Homo sapiens, UniProt Q6ZN32 1-361)
T10 sequence: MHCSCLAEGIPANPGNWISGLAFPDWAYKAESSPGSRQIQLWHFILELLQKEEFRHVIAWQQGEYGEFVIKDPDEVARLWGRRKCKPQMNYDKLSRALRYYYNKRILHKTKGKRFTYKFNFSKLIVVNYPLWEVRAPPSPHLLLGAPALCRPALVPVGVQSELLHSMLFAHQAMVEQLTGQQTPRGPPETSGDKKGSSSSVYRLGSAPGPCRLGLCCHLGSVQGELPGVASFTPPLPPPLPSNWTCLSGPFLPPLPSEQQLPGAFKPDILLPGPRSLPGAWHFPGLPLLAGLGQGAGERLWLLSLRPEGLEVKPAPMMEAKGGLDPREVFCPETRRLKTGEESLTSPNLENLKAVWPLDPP
How it was run: as §1

ETS2 = target: T11, ETS2 (Homo sapiens, UniProt P15036 1-469)
T11 sequence: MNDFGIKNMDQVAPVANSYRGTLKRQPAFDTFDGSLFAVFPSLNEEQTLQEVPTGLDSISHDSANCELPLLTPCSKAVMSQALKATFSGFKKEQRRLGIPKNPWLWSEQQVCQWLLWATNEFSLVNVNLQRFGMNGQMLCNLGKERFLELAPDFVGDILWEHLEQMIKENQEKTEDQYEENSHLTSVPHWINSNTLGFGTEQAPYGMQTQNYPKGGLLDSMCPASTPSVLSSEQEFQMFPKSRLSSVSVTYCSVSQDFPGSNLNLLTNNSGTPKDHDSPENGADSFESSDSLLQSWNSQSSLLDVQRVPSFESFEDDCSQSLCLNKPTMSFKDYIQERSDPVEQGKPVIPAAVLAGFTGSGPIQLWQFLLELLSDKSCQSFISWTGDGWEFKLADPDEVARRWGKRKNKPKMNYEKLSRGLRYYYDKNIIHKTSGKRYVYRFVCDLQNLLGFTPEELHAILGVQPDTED
How it was run: as §1

Sequence of ELF4 (Q99607 whole entry): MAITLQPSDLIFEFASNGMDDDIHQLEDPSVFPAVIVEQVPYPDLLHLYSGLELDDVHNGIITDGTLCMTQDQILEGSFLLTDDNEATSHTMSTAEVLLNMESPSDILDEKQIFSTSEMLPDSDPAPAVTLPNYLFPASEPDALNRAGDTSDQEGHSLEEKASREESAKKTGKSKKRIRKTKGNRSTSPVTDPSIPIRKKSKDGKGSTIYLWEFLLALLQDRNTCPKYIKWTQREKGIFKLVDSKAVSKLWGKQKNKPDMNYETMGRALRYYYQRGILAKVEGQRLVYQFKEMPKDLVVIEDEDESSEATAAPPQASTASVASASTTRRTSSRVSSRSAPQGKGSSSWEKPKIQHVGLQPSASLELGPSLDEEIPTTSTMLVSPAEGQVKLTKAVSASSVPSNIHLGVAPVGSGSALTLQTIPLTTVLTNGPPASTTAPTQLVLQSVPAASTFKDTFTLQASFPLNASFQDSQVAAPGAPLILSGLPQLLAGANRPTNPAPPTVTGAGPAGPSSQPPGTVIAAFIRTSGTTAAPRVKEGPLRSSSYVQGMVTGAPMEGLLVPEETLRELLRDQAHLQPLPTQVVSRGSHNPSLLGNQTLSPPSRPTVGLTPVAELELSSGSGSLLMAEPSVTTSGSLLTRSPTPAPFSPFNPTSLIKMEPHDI
Sequence of SPIB (Q01892 whole entry): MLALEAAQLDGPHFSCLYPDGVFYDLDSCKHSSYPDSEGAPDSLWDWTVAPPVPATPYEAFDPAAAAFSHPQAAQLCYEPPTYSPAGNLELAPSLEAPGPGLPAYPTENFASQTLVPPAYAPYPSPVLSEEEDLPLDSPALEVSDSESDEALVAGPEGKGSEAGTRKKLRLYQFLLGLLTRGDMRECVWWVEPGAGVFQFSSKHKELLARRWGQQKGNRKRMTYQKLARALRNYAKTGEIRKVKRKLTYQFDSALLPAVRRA
Sequence of ETV6 (P41212 whole entry): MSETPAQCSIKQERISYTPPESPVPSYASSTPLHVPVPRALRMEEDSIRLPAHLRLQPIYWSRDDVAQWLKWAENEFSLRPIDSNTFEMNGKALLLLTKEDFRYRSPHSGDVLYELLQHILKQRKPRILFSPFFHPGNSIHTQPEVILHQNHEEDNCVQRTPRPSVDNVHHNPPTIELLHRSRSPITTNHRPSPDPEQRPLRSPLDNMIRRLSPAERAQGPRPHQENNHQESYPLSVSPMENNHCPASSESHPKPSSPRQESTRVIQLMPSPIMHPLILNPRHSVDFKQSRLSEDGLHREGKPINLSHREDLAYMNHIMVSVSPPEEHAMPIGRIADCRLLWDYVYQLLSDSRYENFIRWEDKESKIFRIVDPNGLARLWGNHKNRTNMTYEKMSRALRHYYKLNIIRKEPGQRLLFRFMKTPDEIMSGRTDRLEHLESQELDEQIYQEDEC
Sequence of ELF1 (P32519 whole entry): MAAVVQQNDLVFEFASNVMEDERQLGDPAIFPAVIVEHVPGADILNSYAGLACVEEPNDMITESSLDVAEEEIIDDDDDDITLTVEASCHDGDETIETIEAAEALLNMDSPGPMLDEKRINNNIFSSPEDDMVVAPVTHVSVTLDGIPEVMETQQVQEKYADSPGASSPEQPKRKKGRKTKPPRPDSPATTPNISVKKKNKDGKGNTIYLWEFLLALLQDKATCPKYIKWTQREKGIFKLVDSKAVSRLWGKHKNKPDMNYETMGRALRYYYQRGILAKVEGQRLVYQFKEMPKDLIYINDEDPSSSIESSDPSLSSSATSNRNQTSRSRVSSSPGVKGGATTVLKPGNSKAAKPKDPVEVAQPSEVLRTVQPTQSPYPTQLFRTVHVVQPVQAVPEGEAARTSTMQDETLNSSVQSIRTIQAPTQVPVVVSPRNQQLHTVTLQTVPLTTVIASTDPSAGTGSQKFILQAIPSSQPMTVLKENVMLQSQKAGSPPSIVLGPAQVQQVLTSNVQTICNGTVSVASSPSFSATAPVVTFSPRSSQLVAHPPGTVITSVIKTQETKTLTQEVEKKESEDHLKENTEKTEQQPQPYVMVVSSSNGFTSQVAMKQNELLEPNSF

| Sequence | binding signal (FLI1) | binding signal (ELF1) | binding signal (EHF) | binding signal (SPIB) | binding signal (SPIC) | binding signal (ELF4) | binding signal (ELK4) | binding signal (ETV2) | binding signal (ERF) | binding signal (ETV7) | binding signal (ETV6) | binding signal (ELK1) | binding signal (ELF3) | binding signal (ETV3L) | binding signal (ETS2) |
| --- | --- | --- | --- | --- | --- | --- | --- | --- | --- | --- | --- | --- | --- | --- | --- |
| TAGTTG | 1.04 fold enrichment (6-mer frequency, TF over GST control) | 1.01 fold enrichment (6-mer frequency, TF over GST control) | 1.01 fold enrichment (6-mer frequency, TF over GST control) | 1.02 fold enrichment (6-mer frequency, TF over GST control) | 1 fold enrichment (6-mer frequency, TF over GST control) | 1.01 fold enrichment (6-mer frequency, TF over GST control) | 1.18 fold enrichment (6-mer frequency, TF over GST control) | 1.01 fold enrichment (6-mer frequency, TF over GST control) | 1.07 fold enrichment (6-mer frequency, TF over GST control) | 1.02 fold enrichment (6-mer frequency, TF over GST control) | 1.01 fold enrichment (6-mer frequency, TF over GST control) | – | – | – | – |
| TAGGTA | 1.02 fold enrichment (6-mer frequency, TF over GST control) | – | – | – | – | – | – | – | 1.08 fold enrichment (6-mer frequency, TF over GST control) | 1.1 fold enrichment (6-mer frequency, TF over GST control) | – | 1.06 fold enrichment (6-mer frequency, TF over GST control) | 1.12 fold enrichment (6-mer frequency, TF over GST control) | 1.01 fold enrichment (6-mer frequency, TF over GST control) | 1.03 fold enrichment (6-mer frequency, TF over GST control) |
